This passage reports Potency and activity, negative = inhibition results from PubChem BioAssay AID504332 (National Center for Advancing Translational Sciences (NCATS), 2011).

Each structure is given as a SMILES string. Screen size: about 350,000 compounds; about 31,000 (8.9%) were called active. Entries that show only a call come without a potency. Another 15% or so got no clear call; they are omitted. The sample as a whole holds a higher share of actives than the screen did. A number with no mark means an inactive call. Calls come from the whole dose curve; as a rule, active = well fitted inhibition curve with a large enough effect; inconclusive = small, poorly fitted or top-dose-only effect; inactive = no such curve, though single readings can be large or run the other way.
Potency is the fitted concentration of half-maximal effect.

The target in the experiment is Histone-lysine N-methyltransferase EHMT2 (Homo sapiens) (UniProt Q96KQ7). Nature of the experiment: qHTS Assay for Inhibitors of Histone Lysine Methyltransferase G9a. Note: nearly all actives have a fitted effect of over 75% in size. The conditions noted are these: G9a H3K9 monomethylation, AlphaScreen, 2 h; series mostly up to 59 µM. In a few lines: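 Quantitative HTS format: methyltransferase activity on a biotin-tagged H3K9 peptide is measured by AlphaScreen, using a rabbit anti-monomethyl-H3K9 antibody with streptavidin donor and anti-IgG acceptor beads. Final levels are 20 nM enzyme, 500 nM peptide, 20 uM SAM; 2 h RT.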
Histone-lysine N-methyltransferase EHMT2 (Homo sapiens), sequence (Q96KQ7 913-1193 limits assumed): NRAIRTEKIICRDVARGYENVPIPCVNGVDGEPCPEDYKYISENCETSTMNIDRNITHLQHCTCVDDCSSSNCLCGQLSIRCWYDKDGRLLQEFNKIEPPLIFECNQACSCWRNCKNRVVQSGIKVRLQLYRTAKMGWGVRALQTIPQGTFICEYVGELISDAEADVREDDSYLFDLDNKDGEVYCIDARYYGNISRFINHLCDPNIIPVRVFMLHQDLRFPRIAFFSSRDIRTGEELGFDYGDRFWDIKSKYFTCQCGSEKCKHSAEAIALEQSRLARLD
On the technique in general: Quantitative high-throughput screening tests each substance at several concentrations.
As for `COc1ccccc1NC(=O)C1=C(C)NC2=C(C(=O)CCC2)C1c1ccc(C)o1` (stereo unspecified), the Potency was 50.1 µM (active).
Still for that read-out and setting: under `Cc1ccc(C)c(NC(=O)CCC(=O)NNC(=O)c2cccs2)c1` stands “inactive”.
`COc1ccc(CNC(=O)C(=O)N2CCC3(CC2)OCCN3S(=O)(=O)c2ccc(C)cc2)cc1`: the Potency result is “inactive”.
As for `O=C(CSCc1ccccc1)Nc1ccccc1`, the activity, negative = inhibition is 2.25% [at 2.33 µM].
Regarding `O=C(O)c1ccccc1-c1ccccc1C(=O)NCCc1ccccc1`, the Potency entry was “inactive”.
With `O=C(CN1CCCCC1)NC(=O)Nc1ccccc1F`, the activity, negative = inhibition was -7.13% [at 102 µM].
`CCN(CC)c1ccc(S(=O)(=O)N2CCCCC2)cc1NC(=O)C1=COCCO1`: the Potency result is “inactive”.
For `CCOc1ccc(/C=N\NC(=O)c2c(C)nc3cc(C)ccn23)cc1`, the activity, negative = inhibition was 18% [at 0.501 µM].
On to `O=C(COC(=O)c1cccs1)NCc1cccs1`, for which the Potency result was “inactive”.
In the case of `O=C(NC1CCCC1)C(c1ccco1)N(C(=O)c1ccco1)c1ccc(F)cc1` (stereo unspecified), the Potency result is “inactive”.
Take `O=c1n(Cc2cccc(C(F)(F)F)c2)c2ccccc2c2nc(-c3ccccc3)nn12`: the Potency result is “inactive”.
Regarding `O=C1OC(C(=O)Nc2cccc(Br)c2)Cc2ccccc21` (stereo unspecified), the Potency result is “inactive”.
On the same count and under the same terms, the same measure for `Cc1ccc(C(=O)COC(=O)C(Cc2c[nH]c3ccccc23)NC(=O)c2ccc(Br)cc2)cc1` (stereo unspecified): “inactive”; for `O=C(Cc1ccc(Cl)cc1)Nc1ccc2nn(-c3ccc(Cl)cc3)nc2c1`: “inactive”.
Take `CCCCn1c(N)c(N(CCC(C)C)C(=O)COC(=O)c2ccc(CC)cc2)c(=O)[nH]c1=O`: the Potency entry is “inactive”.
Regarding `CCc1nc(C)cn1S(=O)(=O)c1cc(OC)c(C)cc1C`, the Potency was 44.7 µM (active).
On to `COc1ccc(N2CCN(C(=O)c3cccs3)CC2)cc1`, for which the Potency is 50.1 µM (active).
On to `CC(C)[C@@H]1NC(=O)c2cc([N+](=O)[O-])cc(I)c2NCCC[C@@H](C(=O)NC(CC(=O)O)C(N)=O)NC(=O)[C@H](CO)NC1=O` (stereo partly specified), for which the Potency result is “inactive”.
Regarding `CSCCC(NC(=O)c1ccco1)C(=O)Nc1cc(C)ccn1` (stereo unspecified), the Potency result is “inactive”.
`CCOC(=O)CNc1nc(Cl)nc(Nc2ccccc2)n1`: the Potency result was “inactive”.
With `CCOC(=O)/C=c1\s/c(=C\c2ccccc2OC)c(=O)n1CC(=O)N1CCOCC1`, the Potency entry is “inactive”.
For the compound `Cc1ccc(OCC(=O)OCc2cc(=O)n3nc(C4CC4)sc3n2)cc1C`, the Potency result was “inactive”.
Regarding `O=C(COc1ccc(Cl)cc1)Nc1ccc2c(c1)OCO2`, the Potency result was “inactive”.
In the case of `COc1ccc(C(=O)Nc2ccc(N3CCC(C)CC3)cc2)cc1Br`, the Potency entry is “inactive”.
As for `COc1ccc(CC(=O)N2CC(=O)Nc3ccc(Br)cc3C2c2ccc(F)cc2)cc1OC` (stereo unspecified), the Potency entry was “inactive”.
Still for that read-out and setting: the same measure for `C#CCOCCOCCOCCNc1nc(N2CCN(C(=O)[C@H](C(C)C)n3cc(CCO)nn3)CC2)nc(N2CCN(C(=O)[C@H]([C@@H](C)CC)n3cc(CCCN=C(N)N)nn3)CC2)n1`: 39.8 µM (active); for `Cc1ccc(N2CC(c3nnc(Cc4ccccc4Cl)o3)CC2=O)cc1` (stereo unspecified): “inactive”.
As for `CCOc1[nH]n(-c2ccc(Cl)cc2)c(=O)c1C=Nc1ccc(O)cc1`, the Potency entry was “inactive”.
Still for that read-out and setting: the same measure for `CN(C)S(=O)(=O)c1ccc(N2CCCC2=O)c([N+](=O)[O-])c1`: “inactive”; for `Oc1ccc(-n2nnnc2SCc2c(F)cccc2Cl)cc1`: “inactive”.
With `O=C(CNC(=O)C(c1ccccc1)c1ccccc1)N/N=C\c1ccc2c(c1)OCO2`, the Potency result was “inactive”.
In the case of `O=C1NC(c2cccc(Cl)c2)Nc2ccccc21` (stereo unspecified), the Potency result is “inactive”.
Take `Cc1cc(C)nc(S/C=C/C(=O)c2ccccc2)n1`: the Potency was 22.4 µM (active).
For the compound `CCN1C(=O)c2cccc3c(S(=O)(=O)Nc4ccccc4O)ccc1c23`, the Potency is 44.7 µM (active).
Take `CC(C)C(=O)Nc1nc2c(s1)CC(C(C)(C)C)CC2` (stereo unspecified): the Potency entry is “inactive”.
With `CCOC(=O)c1c(NC(=S)NC(=O)c2ccco2)sc2c1CCCC2`, the Potency entry was “inactive”.
On to `COc1ccc(C(=O)OCC(=O)Nc2ccc3[nH]c(=O)[nH]c3c2)c(OC)c1OC`, for which the activity, negative = inhibition is 4.23% [at 0.501 µM].
Turning to `Cn1c(SCC(=O)N2CCCC2)nnc1-c1ccc2c(c1)OCO2`, the Potency entry is “inactive”.
Take `O=C(Nc1ccc(Cl)cn1)Nc1cccs1`: the Potency was 56.2 µM (active).
Same read-out and setting: under `O=C(Nc1ccccc1N1CCCCC1)c1ccc2nccnc2c1` stands “inactive”.
Turning to `CCOc1ccccc1NC(=O)Cn1c(=O)n(-c2cccc(C)c2)c(=O)c2c1c1cc(OC)ccc1n2C`, the Potency entry is “inactive”.
For `CCOc1ccccc1NC(=O)Cn1c(=O)n(Cc2ccccc2)c(=O)c2c(C)c(C(=O)N(C)C)sc21`, the Potency result was “inactive”.
Same read-out and setting: under `Cc1cccc(N2CCN(C(=O)CCn3c(=O)c4cccn4c4cccnc43)CC2C)c1` (stereo unspecified) stands “inactive”; under `COc1cccc(-c2nc3n(n2)C(c2ccccc2Cl)C(C(N)=O)=C(C)N3)c1` (stereo unspecified), “inactive”; under `COC(=O)/C(NC(C)=O)=C(\C)c1ccc(Cl)cc1`, “inactive”.
Same read-out and setting: under `CN(C)CCCN(C(=O)COc1ccccc1)c1nc2c(Cl)cccc2s1` stands 31.6 µM (active); under `CCSc1nc(-c2ccc(OC)cc2)cc(-c2ccc(OC)cc2)c1C#N`, “inactive”.
With `Cc1ccccc1-c1nc(C#N)c(NCc2ccco2)o1`, the Potency is 39.8 µM (active).
As for `COC(=O)[C@H](Cc1ccccc1)NC(=O)N1CC(C)OC(C)C1` (stereo partly specified), the activity, negative = inhibition was 10.9% [at 102 µM].
For the compound `Cc1ccc(C)c(C(=O)COC(=O)Cn2[nH]c(=O)c3ccccc3c2=O)c1`, the activity, negative = inhibition was 11.2% [at 12.7 µM].
With `Cc1ccc2[nH]c(C)c(CCNC(=O)NC3CCCCC3)c2c1`, the activity, negative = inhibition is 3.69% [at 102 µM].
On to `O=C(CN1C(=O)NC2(CCCC2)C1=O)OCCOc1ccc(F)cc1`, for which the activity, negative = inhibition is -1.07% [at 0.501 µM].
`CC(=O)Nc1cccc(C(=O)OCC(=O)c2ccc3c(c2)OCO3)c1`: the Potency result was “inactive”.
The same measure, in the same setting: the same measure for `Cc1cc(/C=C2/C(=N)N3C(=NC2=O)SN=C3S(C)(=O)=O)c(C)n1-c1ccccc1`: 35.5 µM (active); for `CCOC(=O)c1nnn(CC(=O)NC(=O)Nc2ccccc2F)c1C(=O)OCC`: “inactive”; for `Cn1c(=O)[nH]c(=O)c2c1nc(Br)n2CCCCSc1nc2ccccc2o1`: “inactive”.
In the case of `COC(=O)c1ccc(C2CC(=O)Nc3cc(OC)c(OC)cc32)cc1` (stereo unspecified), the Potency result was “inactive”.
On the same count and under the same terms, under `O=C(NC(=S)Nc1ccccc1N1CCCCC1)c1ccc(F)cc1` stands “inactive”; under `CCN(CCCNC(=O)c1cc(Nc2ccc(OC)cc2)nc2ccccc12)c1cccc(C)c1`, “inactive”.
The same measure, in the same setting: under `CN1C=CC=C/C1=C1\SC(=S)N(Cc2ccccc2)C1=O` stands 20 µM (active); under `Cc1ccc(NC(=O)CN2C(=O)C(c3ccc(F)cc3)=NC23CCCCCC3)c(C)c1`, “inactive”.
